Rows were chosen to be rich in hits. Some 18% of all compounds tested hit in one or more screens of this group.
KAT2A inh = blocks human GCN5L2 histone acetyltransferase; Q92830; GCN5L2 HAT assay, ThioGlo1 CoA-SH fluorescence; Potency, µM (series often up to 58.9 µM), for inactives: at the highest dose activity change, negative = inhibition, actives largely listed as inhibitors; hit rate 0.21% among 390,000; AID 504327
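Enzyme at 20nM final was mixed with library compounds for 15 min at room temperature. Peptide H3(1-25) at 75uM, acetyl-CoA at 70uM and ThioGlo1 at 50uM were then added. Plates were read immediately and after 20 min (Ex340nm/Em540nm).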
PLK1 PBD block = PLK1 (human) polo-box domain binding inhibition; P53350; Plk1 PBD binding of FITC phosphopeptide, fluorescence polarization; Potency, µM, for inactives: max response, negative = inhibition, actives largely listed as inhibitors; hit rate 2.8% among 360,000; further: series mostly up to about 57 µM; nearly all actives have a fitted effect of over 65% in size
VDR inhibitor = blocks the human vitamin D receptor; VDR-SRC2-3 peptide fluorescence polarization, 2 h; Potency, µM, without a hit: max response, negative = inhibition, most hits filed as inhibitors; hit rate 0.93% among 400,000
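After 23 nl compound addition and a short centrifugation, plates sat for 2 hours at ambient temperature; polarization of fluorescence then indicated loss of VDR binding to peptide SRC2-3.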
TDP1 block = inhibitors of human tyrosyl-DNA phosphodiesterase TDP1 | hit rate 0.28% among 350,000 | Potency, µM (top dose mostly 130 µM), for inactives: top-dose activity change, negative = inhibition, hits mostly inhibitors | recombinant TDP1, AlphaScreen DNA substrate cleavage; further: nearly all actives have a fitted effect of over 40% in size
Target sequence (Q9NUW8 whole entry, looked up): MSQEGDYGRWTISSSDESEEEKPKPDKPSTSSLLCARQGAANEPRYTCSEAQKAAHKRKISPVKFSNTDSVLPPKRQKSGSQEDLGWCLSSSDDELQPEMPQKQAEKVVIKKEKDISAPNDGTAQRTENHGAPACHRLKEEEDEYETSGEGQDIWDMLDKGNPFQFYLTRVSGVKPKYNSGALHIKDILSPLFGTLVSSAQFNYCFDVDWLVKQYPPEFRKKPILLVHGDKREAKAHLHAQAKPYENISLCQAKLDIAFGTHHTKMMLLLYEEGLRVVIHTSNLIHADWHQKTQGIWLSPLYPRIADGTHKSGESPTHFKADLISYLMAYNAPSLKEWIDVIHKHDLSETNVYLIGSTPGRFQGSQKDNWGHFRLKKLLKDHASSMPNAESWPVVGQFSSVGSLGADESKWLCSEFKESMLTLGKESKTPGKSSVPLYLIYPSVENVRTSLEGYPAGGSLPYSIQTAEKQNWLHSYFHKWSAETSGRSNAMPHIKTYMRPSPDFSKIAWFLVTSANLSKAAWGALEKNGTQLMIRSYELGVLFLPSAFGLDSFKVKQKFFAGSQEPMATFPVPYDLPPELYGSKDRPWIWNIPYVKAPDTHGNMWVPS
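Signal: AlphaScreen proximity between streptavidin donor and anti-FITC acceptor beads on intact substrate. Reaction: Tdp1 1 nM, substrate 15 nM final, 5 min RT after 15 min compound preincubation.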
DT40 TDP1 no CPT = qHTS for Inhibitors of human tyrosyl-DNA phosphodiesterase 1 (TDP1): qHTS in cells in absence of CPT; DT40 Tdp1-/- hTDP1 cells, no CPT, ATP luminescence, 48 h; Potency, µM (doses to about 46.2 µM), for the others: at the top dose activity change, negative = growth inhibition, hits mostly inhibitors; hit rate 15% among 420,000; further: nearly all actives have a fitted effect of over 55% in size
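Chicken DT40 Tdp1-/- cells complemented with human TDP1, screened without camptothecin (DMSO vehicle only), 400 cells/well. Compounds pin-transferred, cells incubated at 37 °C for at least 48 hr. Growth read as ATP-dependent luminescence (CellTiter-Glo, 30 min at RT).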
TDP1 cell CPT = DT40-hTDP1 cell growth loss with CPT. Potency, µM (top dose mostly 46.2 µM), without a hit: top-dose activity change, negative = growth inhibition, usual class: inhibitors. hit rate 12% among 420,000. chicken DT40 Tdp1-/-;hTDP1 cells + 20 nM CPT, ATP luminescence, 48 h; further: nearly all actives have a fitted effect of over 55% in size
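Chicken DT40 Tdp1-/- cells stably complemented with human TDP1 were seeded at 400 cells/well in medium containing 20 nM camptothecin, exposed to pin-transferred compounds, and grown at 37 °C for at least 48 hr. Viability was read as ATP luminescence.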
Active calls of the source: *; [ ] = another dose, or the depositor's remark. The call rests on the fitted dose curve; in most records, active means well fitted curve in the direction sought with a large enough effect; inconclusive means small, poorly fitted or top-dose-only effect, or another doubt; inactive means no such curve, though single readings can be large; an effect the other way counts as inactive or inconclusive. On the % scale 0 is the no-effect control and ±100 the full control effect; potency means the concentration at half of the fitted maximal effect.

`Cc1cc(-c2nnc(SCC(=O)Nc3ccc(Br)cc3F)n2N)n[nH]1` gave KAT2A inh -4%, PLK1 PBD block -4%, VDR inhibitor 2%, TDP1 block 1%, DT40 TDP1 no CPT 11% and TDP1 cell CPT -17%.
Screening O=C(CSc1nnc2ccc(-c3ccc(F)cc3)nn12)NCC1CCCO1 (stereo not given) returned KAT2A inh -6%, PLK1 PBD block -10%, VDR inhibitor -1%, TDP1 block 0%, DT40 TDP1 no CPT -17% and TDP1 cell CPT 7%.
Screening Cc1ccc(NC(=O)C2CCN(S(=O)(=O)c3cccc4nsnc34)CC2)cc1 returned KAT2A inh -10%, VDR inhibitor -18%, TDP1 block 5%, DT40 TDP1 no CPT inconclusive and TDP1 cell CPT -13%.
`CCN(CC)S(=O)(=O)c1cccc(C(=O)NCC(c2ccccc2)N(C)C)c1` (stereo not given) gave KAT2A inh 0%, PLK1 PBD block 1%, VDR inhibitor -2%, TDP1 block 3%, DT40 TDP1 no CPT -6% and TDP1 cell CPT 5%.
For CCCN1CNc2c(c(=O)[nH]c(=S)n2CCc2ccc(OCC)c(OCC)c2)C1 the results were VDR inhibitor -5%, TDP1 block 1%, DT40 TDP1 no CPT inconclusive and TDP1 cell CPT -20%.
`CCOC(=O)C1=C(C)NC(=S)NC1c1ccc(OCC(=O)N2CCCCC2)cc1` (stereo not given) gave KAT2A inh -6%, PLK1 PBD block -3%, VDR inhibitor -3%, TDP1 block 12%, DT40 TDP1 no CPT -4% and TDP1 cell CPT -3%.
Screening COC(=O)c1ccc(CNC(=O)c2ccc3c(c2)S(=O)(=O)N=C2CCCCCN23)cc1 returned KAT2A inh -7%, PLK1 PBD block -4%, VDR inhibitor -7%, TDP1 block 0%, DT40 TDP1 no CPT 13% and TDP1 cell CPT 2%.
Screening CCCCCCCCN1C(=O)[C@H](CC(=O)N2CCN(C(=O)C3CC3)CC2)C[C@@]2(C(=O)OCC)CCCC=C12 returned PLK1 PBD block 1%, DT40 TDP1 no CPT 23µM* and TDP1 cell CPT 23µM*.
For CCCSc1nc2sc3c(c2c(=O)n1-c1ccc(C)cc1)CCCC3 the results were KAT2A inh 0%, VDR inhibitor 11%, TDP1 block 0%[12.3 µM], DT40 TDP1 no CPT 9.2µM* and TDP1 cell CPT inconclusive.
Screening O=C1OC(c2ccc(F)cc2)CC1CN1CCOCC1 (stereo not given) returned PLK1 PBD block -2%, DT40 TDP1 no CPT 10µM* and TDP1 cell CPT 5.8µM*.
Screening O=C1NC2(Nc3ccccc31)C(=O)Nc1ccccc12 (stereo not given) returned KAT2A inh -4%, PLK1 PBD block -7%, VDR inhibitor -10%, TDP1 block -1%, DT40 TDP1 no CPT inconclusive and TDP1 cell CPT -25%.
`O=C(CCl)NC(Cc1ccccc1)c1ccccc1` (stereo not given) gave KAT2A inh 2%, PLK1 PBD block -1%, VDR inhibitor -11%, TDP1 block 2%, DT40 TDP1 no CPT 23µM* and TDP1 cell CPT 15µM*.
Screening Cc1ccc(CSc2nc3cccnc3n2Cc2ccc(C(=O)NCCc3cccs3)cc2)cc1 returned KAT2A inh -18%, VDR inhibitor 1%, TDP1 block 7%, DT40 TDP1 no CPT 18µM* and TDP1 cell CPT 18µM*.
Screening COc1ccc(C(=O)Cn2c(C)nc([N+](=O)[O-])c2Br)cc1 returned KAT2A inh -1%, PLK1 PBD block -30%, VDR inhibitor inconclusive, DT40 TDP1 no CPT 23µM* and TDP1 cell CPT 7.3µM*.

From PubChem BioAssay
